Data on 74 molecules can be found in PubChem BioAssay AID463212 (Sanford-Burnham Center for Chemical Genomics, 2010).

Out of some 330,000 compounds screened, about 4,400 (1.3%) were called active.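 The calls were made as follows: active = growth inhibition of the mutant yeast at or above 50%; inactive = the rest.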 Only a selection was taken, and actives are over-represented in it overall.

This assay in a line: growth inhibition of tim23-1 ts yeast – luminescence, uHTS, primary screen (AID 463212).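 Also: temperature-sensitive mutant grown at 25 °C; plate controls were DMSO-treated mutant yeast for no effect and medium wells lacking yeast for full effect.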 Conditions: S. cerevisiae tim23-1 growth, BacTiter-Glo luminescence, 24 h; at 20 µM; stronger effect = higher value.
As to `Cc1cc(C(=O)COc2ccccc2Cl)c(C)n1C1CC1`, the inhibition (commonly the drop in the measured response relative to a control, in per cent) is 38.7% (inactive).
`Cc1ccc(C(=O)Nc2ccc(NC(=O)c3cccs3)cc2)c(C)c1`: the inhibition is 11.9% (inactive).
The same measure for `COC(=O)c1sccc1NC(=S)Nc1ccc(C)cc1`: 22.6% (inactive); for `O=C(COC(=O)Cc1ccc([N+](=O)[O-])cc1)NC1CCCCCC1`: 19.1% (inactive).
`Cc1cc(C(=O)COC(=O)C2CC2)c(C)n1-c1ccc(F)cc1`: the inhibition is 35.7% (inactive).
`O=C1CN(c2nc(-c3ccccc3)c3cc(Br)ccc3n2)c2ccccc2N1`: the inhibition is 4.72% (inactive).
The same measure for `COc1ccc(/C=N/N(C)C2=NS(=O)(=O)c3ccccc32)cc1OC`: 1.27% (inactive); for `COc1ccc(CNc2ncnc3ccccc23)cc1`: -0.028% (inactive); for `CC(C)c1ccc(NC(=S)NC2CC3C=CC2C3)cc1` (centres undefined): 50.9% (active).
With `Cc1ccc(Cn2nnc3c(=O)[nH]c(C4CCN(S(=O)(=O)/C=C/c5ccccc5)CC4)nc32)cc1` the figure was 17.8% (inactive); with `Cc1ccc(N2C(=O)CC(Sc3ncn[nH]3)C2=O)cc1` (centres undefined), -0.146% (inactive); with `CCOC(=O)N1CCN(CC(=O)n2c(C)c(C)c3ccccc32)CC1`, 30.5% (inactive).
For `O=C(c1cc(-c2ccc(O)cc2)on1)N1CCCc2ccccc21`, the inhibition was 54.2% (active).
As to `COc1cc(NS(=O)(=O)c2ccc(NC(=O)c3ccc(S(=O)(=O)N4CCCCC4)cc3)cc2)ncn1`, the inhibition is 3.91% (inactive).
The same measure for `CC(C)c1ccc(NC(=O)[C@@H](NC(=O)N2CC(=O)Nc3ccccc32)C(C)C)cc1`: 10.9% (inactive).
Consider `O=C(N/N=C/C=C/c1ccco1)c1cccs1`, for which the inhibition was 59.4% (active).
Regarding `O=C(COC(=O)c1ccc([N+](=O)[O-])cc1Cl)NC(=O)c1ccccc1`, the inhibition was -6.06% (inactive).
In the case of `COc1ccc(/C=C2/C(=O)OCc3cc(OC)c(OC)cc32)c(OC)c1`, the inhibition was 23.4% (inactive).
As to `O=C1c2cccc3c([N+](=O)[O-])ccc(c23)C(=O)N1CC1CCCO1` (centres undefined), the inhibition is 87% (active).
Take `Cn1nc(C(F)(F)F)c2cc(NC(=O)OCC(C)(C)C)sc21`: the inhibition was 50.2% (active).
Regarding `CC(C(=O)NC1CCCC1)N(c1ccc(Oc2ccccc2)cc1)S(C)(=O)=O` (centres undefined), the inhibition was 29.3% (inactive).
Regarding `COC(=O)c1c(NC(=O)COc2ccc(Cl)cc2Cl)sc2c1CC(C)(C)NC2(C)C`, the inhibition is 60.1% (active).
Turning to `Cc1ccc(-c2cc(C(=O)N3CCc4ccccc4C3)no2)cc1`, the inhibition was 15.5% (inactive).
Take `Cc1ccc(C(=O)NC23CC4CC(CC(C4)C2)C3)c(Cl)c1`: the inhibition was 20.2% (inactive).
With `O=C1CC(Sc2ncn[nH]2)C(=O)N1c1ccccc1` (centres undefined) the figure was 51% (active).
As for `O=C(/C=C/c1ccc(Cl)cc1Cl)c1cccnc1`, the inhibition is 31.1% (inactive).
As for `CCOC(=O)c1c(N)nn(C(=O)c2ccccc2)c1-c1ccccc1`, the inhibition was 27% (inactive).
Regarding `Nc1nnnn1CC(=O)N/N=C/c1ccc(-c2cccc(Cl)c2)o1`, the inhibition is 1.59% (inactive).
`Cc1sc2ncnc(Sc3nc4ccccc4s3)c2c1C`: the inhibition is 14.7% (inactive).
On to `CC(=O)Oc1ccc(C(C)=O)c2c1OCCO2`, for which the inhibition was 5.79% (inactive).
For `Cc1cccc(C)c1NC(=O)C(Cl)C(=O)c1ccccc1` (centres undefined), the inhibition is 80.7% (active).
As for `CCOC(=O)c1cc2c(=O)n3ccccc3nc2n(CC(C)C)c1=NC(=O)c1c(-c2c(F)cccc2Cl)noc1C`, the inhibition is 28.6% (inactive).
Regarding `COc1ccc(C(=O)Nc2ccccc2C(=O)N2CCN(c3ccccc3)CC2)cc1`, the inhibition is 35.2% (inactive).
With `CC(C)Cn1c(N)c(C(=O)NCc2cccs2)c2nc3ccccc3nc21` the figure was 59.9% (active).
As to `CC(C)CNC(=O)CC(c1ccccc1)c1c(O)ccc2ccccc12` (centres undefined), the inhibition is 11.2% (inactive).
`CC(=O)COc1ccc2c(-c3ccccc3)cc(=O)oc2c1`: the inhibition is -1.93% (inactive).
With `O=C1CC(C(F)(F)C(F)(F)C(F)(F)C(F)(F)F)=Nc2ccccc2N1`, the inhibition is 15.9% (inactive).
As to `CCCCN1C(=O)/C(=C(/C#N)C(N)=O)c2ccccc21`, the inhibition was 21.8% (inactive).
For `CCCc1cc(C(=O)Nc2ccc(Cl)cn2)cs1`, the inhibition was 33% (inactive).
With `Cc1cccc(NC(=S)Nc2ccc3cn[nH]c3c2)c1`, the inhibition was -3.63% (inactive).
With `N#Cc1ccc(C(c2ccc(C#N)cc2)n2cncn2)cc1` the figure was 9.59% (inactive); with `CC(C)CNC(=O)COC(=O)c1ccccc1OCC(=O)Nc1ccc(Br)cc1`, -11.3% (inactive).
The same measure for `O=C(N[C@H]1C/C=C\C(c2ccc(F)cc2)N(Cc2ccccc2)C(=O)C1)OCC1c2ccccc2-c2ccccc21` (some centres undefined): 38.6% (inactive).
On to `CC(C)CCNC(=O)c1ccc2c(Cl)c3c(nc2c1)CCC3`, for which the inhibition is 43.3% (inactive).
With `CCCCCCCN=C(C)c1ccccc1O`, the inhibition was 5.76% (inactive).
With `O=C1C=C(c2cccc(Cl)c2)C[C@@H](c2ccc(F)cc2)C1` the figure was 35.1% (inactive).
In the case of `O=C1N=C(N2CCCC2)S/C1=C\c1cccc(Br)c1`, the inhibition is 27.3% (inactive).
Take `O=C(N/N=C/c1ccco1)c1csc2c1CCCC2`: the inhibition was 22.8% (inactive).
Consider `O=S(=O)(Nc1nccs1)c1ccc2c(c1)OCCO2`, for which the inhibition is 12.7% (inactive).
With `COC(=O)c1cccc(N(C(=O)CNC(=O)c2cccs2)C(C(=O)NCC2CCCO2)c2ccc(OC)c(OC)c2)c1` (centres undefined) the figure was 0.773% (inactive); with `O=C(N/N=C/c1cccc(OCc2ccccc2)c1)c1ccc(Br)o1`, 47.5% (inactive).
The same measure for `Cc1c(CN2CCC(n3nccc3NC(=O)CCc3ccccc3)CC2)cnn1C`: 3.04% (inactive).
Regarding `NS(=O)(=O)c1ccc(CCNC(=O)NC2CCCCC2)cc1`, the inhibition was 8.17% (inactive).
The same measure for `CSC(=S)N/N=C/c1c[nH]c2ccccc12`: 63.2% (active); for `C#CCNC(=O)[C@H](Cc1ccc(C(=O)c2ccccc2)cc1)NC(=O)OC(C)(C)C`: 5.1% (inactive).
The same measure for `Cc1[nH]n(C(N)=S)c(=O)c1N=Nc1ccc(Cl)cc1Cl`: 67% (active).
The same measure for `O=C(CN1CCN(c2ccc(F)cc2)CC1)Nc1ccccc1`: 7.47% (inactive).
On to `COc1ccc(/C=C(\C#N)C(=O)ONC2=NCCCCC2)cc1`, for which the inhibition was 68.2% (active).
With `CCCCC1(C(=O)OCC)NC(c2ccc(O)cc2)C2C(=O)N(c3ccccc3)C(=O)C21` (centres undefined), the inhibition was 1.2% (inactive).
The same measure for `CCC(=O)Nc1sc(C(=O)Nc2ccccc2)c(C)c1C(=O)OC`: 32% (inactive); for `O=C(COC(=O)c1ccc(O)cc1O)c1ccc2c(c1)OCCO2`: 59% (active); for `CC[C@@H]1Cc2cc(O)ccc2C2=C1c1ccc(O)cc1C[C@H]2CC`: -6.54% (inactive).
`FC(F)(F)c1cccc(NC(=S)Nc2cccc(Cl)c2)c1`: the inhibition is 46.1% (inactive).
Regarding `CC1=NN(C(N)=S)C(=O)C1N=Nc1cc(Cl)ccc1Cl` (centres undefined), the inhibition was 36.9% (inactive).
For `Cc1ccsc1C(=O)NNC(=O)COc1ccc(Br)cc1`, the inhibition is -6.92% (inactive).
With `O=C(Nc1ccccc1N1CCOCC1)c1ccncc1`, the inhibition was -8.11% (inactive).
For the molecule `O=C(/C=C/c1ccccc1)c1ccccc1O`, the inhibition was 55.8% (active).
Regarding `O=C(Nc1nn(Cc2ccccc2F)cc1Br)c1cccs1`, the inhibition is 17.3% (inactive).
With `CC1CCN(Cc2nc3c(c(=O)n(C)c(=O)n3C)n2CCc2ccccc2)CC1` the figure was 5.06% (inactive).
Regarding `CCc1nc2sc(C(=O)O)c(N)c2c2c1CCCC2`, the inhibition is -17.3% (inactive).
As to `CN=C(c1ccccc1)c1c(C)cccc1C`, the inhibition was 3.2% (inactive).
With `CC[N+](C)(CC)CCC[n+]1c(-c2ccccc2)c2cc(N)ccc2c2ccc(N)cc21`, the inhibition was -96.2% (inactive).
As to `CN(CCC1CCOCC1)C(=O)CC1C(=O)NCCN1Cc1cccc(F)c1` (centres undefined), the inhibition was -8.17% (inactive).
Turning to `CC(=O)c1c(C)[nH]c(C(=O)CN2C(=O)NC(C)(C)C2=O)c1C`, the inhibition was -12.9% (inactive).
